# Measured values as given in PubChem BioAssay (EPA / NIEHS).
# Inconclusive results are not listed. Active and inactive are the calls of the source. The calls were made as follows: active = hit-call score of the fitted dose curve at least 0.9, where 1 is the maximum; inconclusive = response in the unintended direction; inactive = score below 0.9.
# Molecular target: rat Acetylcholinesterase (AChE), Ache (gene 83817) (UniProt P37136)
# Assay: NVS_ENZ_rAChE: NovaScreen (NVS) Enzymatic Assay for rat Acetylcholinesterase (AChE) (AID 2283233)
# Experimental: NVS_ENZ_rAChE is a biochemical, single-readout assay that uses extracted gene-proteins from Rat brain membranes in a tissue-based cell-free assay. Measurements were taken 0.33 hour after chemical dosing in a 96-well plate.NVS_ENZ_rAChE is one of one assay component(s) measured or calculated from the NVS_ENZ_rAChE assay. It is designed to make measurements of enzyme activity, a form of enzyme reporter, as detected with absorbance signals by Colorimetric technology.Data from the assay component NVS_ENZ_rAChE was analyzed into 1 assay endpoint. This assay endpoint, NVS_ENZ_rAChE, was analyzed in the positive analysis fitting direction relative to DMSO as the negative control and baseline of activity. Using a type of enzyme reporter, loss-of-signal activity can be used to understand changes in the enzymatic activity as they relate to the gene Ache. Furthermore, this assay endpoint can be referred to as a primary readout, because this assay has produced multiple assay endpoints where this one serves a enzymatic activity function. To generalize the intended target to other relatable targets, this assay endpoint is annotated to the esterase intended target family, where the subfamily is acetylcholinesterase.
# Binding assays used specific radioligands (tritiated, iodinated) with non-radioactive competitive displacement ligands in agonist or antagonist protocols (as indicated) and various reference compounds and inhibitors to titrate specific binding to receptors and transporters. Most enzyme assays (CYPs, kinases, phosphatases, proteases, HDACs) used recombinant protein and specific substrates (fluorescence mostly, some colorimetric and radioactive) and inhibitors, followed by a biochemical separation of substrate and product. All assays for the biochemical HTS were initially run in duplicate at a single concentration (10 uM for CYP450 assays and 25 uM for all others). Assay-chemical combinations meeting a pre-defined threshold (e.g., 30% inhibition and other criteria defined below) were then run in singleton concentration-response format with maximum concentration of 20 uM for CYPs and 50 uM for all others. Each assay was run with positive and negative controls, and concurrent controls on every plate. The follow-up (secondary) screen tested active chemical-pairs in concentration series, as well as a few additional assays not tested in the primary screen, some selected negative inactives, and several cases re-run in the concentration series for confirmatory purposes.
# Chain of rat Acetylcholinesterase (AChE), Ache (gene 83817) (P37136 whole entry, looked up): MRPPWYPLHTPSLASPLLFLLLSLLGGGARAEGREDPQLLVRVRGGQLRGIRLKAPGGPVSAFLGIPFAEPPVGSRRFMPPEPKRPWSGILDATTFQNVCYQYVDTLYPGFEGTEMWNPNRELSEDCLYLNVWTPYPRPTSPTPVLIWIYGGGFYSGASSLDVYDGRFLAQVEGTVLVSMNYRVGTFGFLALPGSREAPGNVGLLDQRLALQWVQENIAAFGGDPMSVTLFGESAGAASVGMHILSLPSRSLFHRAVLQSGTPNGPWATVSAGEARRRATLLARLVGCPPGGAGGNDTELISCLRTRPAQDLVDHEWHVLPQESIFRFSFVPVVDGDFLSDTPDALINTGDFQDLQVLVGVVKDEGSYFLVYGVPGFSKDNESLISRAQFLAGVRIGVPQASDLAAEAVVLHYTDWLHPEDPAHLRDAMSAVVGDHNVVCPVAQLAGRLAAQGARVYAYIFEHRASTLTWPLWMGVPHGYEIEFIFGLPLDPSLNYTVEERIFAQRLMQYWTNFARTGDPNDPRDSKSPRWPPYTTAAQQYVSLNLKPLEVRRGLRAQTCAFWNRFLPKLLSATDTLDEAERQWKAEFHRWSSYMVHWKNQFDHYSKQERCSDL
Compound,AC50,outcome
S=C(NC1CCCCC1)NC1CCCCC1,17.2 µM (active),–
CCCC(=O)OCCC(C)C,–,inactive
COc1ccc2cc(S(=O)(=O)N[C@H](CC(=O)N[C@H](Cc3ccc(CN4[C@H](C)CCC[C@@H]4C)cc3)C(=O)N(C)C(C)C)c3ccc4c(c3)OCO4)ccc2c1,30.6 µM (active),–
O=c1[nH]c2ccc(S(=O)CCN3CCC(Cc4ccc(F)cc4)CC3)cc2o1 (stereo not given),5.31 µM (active),–
CC(C)=CCC/C(C)=C\CO,–,inactive
CC[C@H]1CC[C@H](NCc2cc3c(cc2OC)[C@H]2C[C@H]2C(=O)N3C)[C@H](c2ccccc2)N1,15.7 µM (active),–
COCCOc1cc2cc(C(=O)NC3CCN(C(C)C)CC3)n(CC(=O)Nc3ccc(Cl)cn3)c2cn1,19 µM (active),–
CCCCCCCC(=O)O,–,inactive
NC(=O)Cn1c(=O)cc(CCN2CCN(c3nccc4sccc34)CC2)c2ccc(F)cc21,–,inactive
CN(C)c1ccc(C(=C2C=CC(=[N+](C)C)C=C2)c2ccc(N(C)C)cc2)cc1,17.1 µM (active),–
CCCCc1oc2ccccc2c1C(=O)c1cc(I)c(OCCN(CC)CC)c(I)c1,–,inactive
O=C1OC2(c3cc(Br)c(O)c(Br)c3Oc3c2cc(Br)c(O)c3Br)c2c(Cl)c(Cl)c(Cl)c(Cl)c21,2.75 µM (active),–
CCCCCCCC=O,–,inactive
NC(=O)N(O)[C@@H]1C=C[C@H](Oc2cccc(Oc3ccc(F)cc3)c2)C1,–,inactive
Clc1cc(Cl)c2c(c1)N=C1CCCCCN1C2,0.463 µM (active),–
CCOC(=O)c1ccc(C2CCC(NC[C@H](O)COc3ccc(O)c(NS(C)(=O)=O)c3)CC2)cc1 (stereo not given in full),15 µM (active),–
COc1cc(C(C)C)c2c(c1)S(=O)(=O)N(COc1cc(=O)n3cccc(OCCN4CCCCC4)c3n1)C2=O,6.25 µM (active),–
CCCCCCCCCCCC[N+](C)(C)C,–,inactive
CN1CCN(Cc2cc(-c3ccc4[nH]c(=O)oc4c3)co2)[C@@H](c2ccc(F)cc2)C1,–,inactive
CCCCCCCCCCCCCC[N+](C)(C)C,21.3 µM (active),–

Compound,AC50,outcome
CNS(=O)(=O)c1cc(C(=O)N2CCC(CCN3C4CCC3CC(n3c(C)nc5ccccc53)C4)(c3cccc(F)c3)CC2)c(Cl)cc1F (stereo not given),–,inactive
S=C(S)NCCNC(=S)S.[Mn+2].[S-]C([S-])=NCCN=C([S-])[S-].[Zn+2],–,inactive
c1ccc(Oc2ccccc2)cc1,–,inactive
CN(C)C(=O)C1(N2CCCCC2)CCN(CC[C@@]2(c3ccc(Cl)c(Cl)c3)CN(C(=O)c3ccccc3)CCO2)CC1,9.53 µM (active),–
O=C1c2c(O)ccc(Nc3ccc(CCO)cc3)c2C(=O)c2c([N+](=O)[O-])ccc(O)c21,1.91 µM (active),–
CSC(=O)c1cccc2nnsc12,1.32 µM (active),–
CCn1nc(C)c2c1C(=O)NCC(c1ccc(O)cc1)=N2,–,inactive
S=C([S-])NCCNC(=S)[S-].[Mn+2],–,inactive
NCc1cccc(C2CCN(C(=O)c3ccc(C#Cc4ccccc4F)o3)CC2)c1,11.3 µM (active),–
CCCCCCCCCC,–,inactive
CC(C)CCCCCCOC(=O)C1CCCCC1C(=O)OCCCCCCC(C)C (stereo not given),–,inactive
CCOC(=O)C1=NOC(c2ccccc2)(c2ccccc2)C1,–,inactive
N=C(N)c1ccc(OCCCCCOc2ccc(C(=N)N)cc2)cc1,21.9 µM (active),–
Cc1nccn1-c1ccc(Sc2cccc(C3(C(N)=O)CCOCC3)c2)cc1,–,inactive
Cn1cnc2c1c(=O)[nH]c(=O)n2C,–,inactive
O=S1(=O)CC(Cl)(Cl)C(Cl)(Cl)C1,26.1 µM (active),–
O=C(Nc1ccc(Cl)cc1)Nc1ccc(Cl)c(Cl)c1,–,inactive
CCN(CC)CCNc1ccc(CNC=O)c2sc3ccc(OC)cc3c(=O)c12,15.7 µM (active),–
Cc1cc(CCN2CCN(c3nsc4ccccc34)CC2)cc2c1NC(=O)CC2(C)C,–,inactive
O=Cc1ccccc1C=O,–,inactive
